Measurements as given in PubChem BioAssay (NCATS).
Inconclusive results are not listed. Active and inactive are the calls of the source. Unless noted, calls follow the shape of the dose curve; as a rule, active = well fitted curve in the direction sought with a large enough effect; inconclusive = small, poorly fitted or top-dose-only effect, or another doubt; inactive = no such curve, though single readings can be large; an effect the other way counts as inactive or inconclusive.

What was measured:
[1] = biological target: ATP-dependent 6-phosphofructokinase (Trypanosoma brucei brucei) (UniProt O15648); experiment: qHTS Assay to Find Inhibitors of T. brucei phosphofructokinase: hit validation (AID 492961);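 also: luminescence reports ADP formed as PFK phosphorylates fructose-6-phosphate with ATP; % is scaled to controls: 0 for no effect and ±100 for the full control effect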
Method in brief: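 Compounds titrated; %activity normalized to 0x and 1x enzyme controls, curve-fitted. Readout: ADP-Glo luminescence after 45 min room-temperature reaction of 1.25 nM PFK, 0.1 mM ATP, 0.5 mM F6P, pH 8.0.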

[2] = S16 Schwann cell PMP22 intronic element beta-lactamase assay (AID 624044; calls by dose curve;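 also: 0% = DMSO and -100% = potassium clavulanate positive control; nearly all actives have a fitted effect of over 15% in size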); conditions: S16 rat Schwann cells, PMP22 element beta-lactamase FRET, 24 h; ratio activity, negative = inhibition: at 38.3 µM (top of the series)
Method in brief: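 Rat S16 Schwann cells with beta-Lac driven by a PMP22 intronic element, compound-treated 24 h at 37 °C. LiveBLAzer FRET B/G read: 460 nm normalized to potassium clavulanate vs DMSO; 535 nm FRET as viability; concentration-effect curves classified.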

[3] = tested on: CP192; experiment: qHTS profiling for inhibitors of Plasmodium falciparum proliferation (AID 504749); also: nearly all actives have a fitted effect of over 60% in size; also: potency is read from the fitted curve at half-maximal effect;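 as to activity, negative = inhibition: 0% = DMSO vehicle and full inhibition = artemisinin control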; conditions: P. falciparum in erythrocytes, SYBR Green DNA, 72 h; series mostly up to 28.7 µM
Method in brief: (§1)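 Readout was DNA-dye fluorescence from lysed cultures, ex 485/em 535 nm. Parasitized red cells had grown 72 h with compound; data scaled between 0.29 uM artemisinin and DMSO wells and corrected using vehicle-only plates.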

[4] = tested on: CP201; experiment: as above; conditions: P. falciparum in erythrocytes, SYBR Green DNA, 72 h; series mostly up to 28.7 µM
Method in brief: as §1

[5] = tested on: CP262; experiment: as above; conditions: P. falciparum in erythrocytes, SYBR Green DNA, 72 h; series mostly up to 28.7 µM
Method in brief: as §1

[6] = tested on: CP315; experiment: as above; conditions: P. falciparum in erythrocytes, SYBR Green DNA, 72 h; series mostly up to 28.7 µM
Method in brief: as §1

[7] = tested on: CP325; experiment: as above; conditions: P. falciparum in erythrocytes, SYBR Green DNA, 72 h; series mostly up to 28.7 µM
Method in brief: as §1

[8] = tested on: Dd2; experiment: as above; conditions: P. falciparum in erythrocytes, SYBR Green DNA, 72 h; series mostly up to 28.7 µM
Method in brief: as §1

[9] = tested on: PC49; experiment: as above; conditions: P. falciparum in erythrocytes, SYBR Green DNA, 72 h; series mostly up to 28.7 µM
Method in brief: as §1

[10] = qHTS for Inhibitors of Plasmodium falciparum (DD2) proliferation (AID 504314);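 also: parasite DNA measured by SYBR Green fluorescence after red cell lysis; plate controls were DMSO vehicle for no effect and artemisinin wells for full effect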
Method in brief: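 Quantitative HTS growth inhibition: SYBR Green I binding to parasite DNA after 72 h drug exposure of infected erythrocytes (0.3% parasitemia, 2.5% hematocrit). Signals normalized per plate to inhibitor and vehicle wells.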

[11] = qHTS for Inhibitors of Plasmodium falciparum (GB4) proliferation (AID 504315); also: nearly all actives have a fitted effect of over 50% in size; also: potency is read from the fitted curve at half-maximal effect
Method in brief: (§2)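 Erythrocytes infected with P. falciparum line (0.3% parasitemia, 2.5% hematocrit final) incubated with compounds 72 h at 37 °C, 5% CO2; SYBR Green lysis buffer added, fluorescence read next day. Normalized to 0.29 uM artemisinin and DMSO.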

[12] = qHTS for Inhibitors of Plasmodium falciparum (7G8) proliferation (AID 504316); also: nearly all actives have a fitted effect of over 65% in size; also: potency is read from the fitted curve at half-maximal effect
Method in brief: as §2

[13] = biological target: Luciferin 4-monooxygenase (Photinus pyralis) (UniProt P08659); experiment: Biochemical firefly luciferase enzyme assay for NPC (AID 624030);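 also: purified P. pyralis luciferase at 10 nM with luciferin and ATP substrate; 0% = DMSO and -100% = full luciferase inhibition by PTC124 control; nearly all actives have a fitted effect of over 70% in size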
Method in brief: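 Purified P. pyralis luciferase at 10 nM in 50 mM Tris Acetate (final), luminescence read within 5 minutes of enzyme addition to compounds. Activity normalised to PTC124 versus DMSO; concentration-response curves classed by r2, magnitude and activity.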

[14] = qHTS profiling for inhibitors of Plasmodium falciparum proliferation (AID 504749); also: nearly all actives have a fitted effect of over 60% in size; also: potency is read from the fitted curve at half-maximal effect;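 as to activity, negative = inhibition: 0% = DMSO vehicle and full inhibition = artemisinin control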; conditions: P. falciparum in erythrocytes, SYBR Green DNA, 72 h, at 28.7 µM (top of the series)
Method in brief: as §1

[15] = tested on: CP329; experiment: as above; conditions: P. falciparum in erythrocytes, SYBR Green DNA, 72 h; series mostly up to 28.7 µM
Method in brief: as §1

[16] = tested on: FAB9; experiment: as above; conditions: P. falciparum in erythrocytes, SYBR Green DNA, 72 h; series mostly up to 28.7 µM
Method in brief: as §1

[17] = tested on: CP269; experiment: as above; conditions: P. falciparum in erythrocytes, SYBR Green DNA, 72 h; series mostly up to 28.7 µM
Method in brief: as §1

[18] = qHTS for Inhibitors of Plasmodium falciparum (HB3) proliferation (AID 504318); also: nearly all actives have a fitted effect of over 60% in size; also: potency is read from the fitted curve at half-maximal effect
Method in brief: as §2

[19] = qHTS for Inhibitors of Plasmodium falciparum (CP250) proliferation (AID 504320);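 also: plate controls were DMSO vehicle for no effect and 0.29 µM artemisinin control for full effect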
Method in brief: as §2

ATP-dependent 6-phosphofructokinase (Trypanosoma brucei brucei), sequence (O15648 whole entry, looked up): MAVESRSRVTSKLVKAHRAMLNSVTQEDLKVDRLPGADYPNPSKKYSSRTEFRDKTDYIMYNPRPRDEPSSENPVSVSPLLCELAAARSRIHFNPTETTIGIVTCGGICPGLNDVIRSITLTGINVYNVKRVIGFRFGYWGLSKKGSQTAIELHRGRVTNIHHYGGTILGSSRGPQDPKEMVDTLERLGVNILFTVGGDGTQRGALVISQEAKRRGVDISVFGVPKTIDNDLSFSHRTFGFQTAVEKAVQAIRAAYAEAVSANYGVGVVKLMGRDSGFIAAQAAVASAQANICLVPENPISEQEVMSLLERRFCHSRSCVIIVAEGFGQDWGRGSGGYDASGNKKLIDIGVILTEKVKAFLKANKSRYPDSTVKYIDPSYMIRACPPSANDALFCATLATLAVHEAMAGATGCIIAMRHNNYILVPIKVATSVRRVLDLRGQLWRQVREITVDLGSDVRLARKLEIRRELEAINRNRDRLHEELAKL
Luciferin 4-monooxygenase (Photinus pyralis), sequence (P08659 whole entry, looked up): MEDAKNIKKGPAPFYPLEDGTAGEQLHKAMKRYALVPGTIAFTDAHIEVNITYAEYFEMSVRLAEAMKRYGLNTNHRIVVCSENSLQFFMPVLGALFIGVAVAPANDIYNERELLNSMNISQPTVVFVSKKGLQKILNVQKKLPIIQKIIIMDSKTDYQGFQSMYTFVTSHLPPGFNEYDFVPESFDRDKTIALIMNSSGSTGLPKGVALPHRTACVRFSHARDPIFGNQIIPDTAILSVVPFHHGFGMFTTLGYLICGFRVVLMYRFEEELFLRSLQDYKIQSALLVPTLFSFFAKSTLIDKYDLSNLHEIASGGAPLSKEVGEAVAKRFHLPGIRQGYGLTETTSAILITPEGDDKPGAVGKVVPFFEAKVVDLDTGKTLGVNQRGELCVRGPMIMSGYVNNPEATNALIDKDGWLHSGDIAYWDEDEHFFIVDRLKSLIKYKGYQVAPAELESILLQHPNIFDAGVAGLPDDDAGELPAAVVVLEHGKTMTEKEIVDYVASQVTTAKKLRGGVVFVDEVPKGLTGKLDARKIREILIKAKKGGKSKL

COC(=O)C1[C@@H](OC)C(OC(=O)COc2ccc(OC)cc2)C[C@@H]2CN3CCc4c([nH]c5cc(OC)ccc45)[C@H]3C[C@H]12 (stereo partly specified)
active: Potency [8] 10000 nM
inactive: Potency [1] | Potency [2] | Potency [3] | Potency [4] | Potency [5] | Potency [6] | Potency [7] | Potency [9]

C=CCN1c2ccccc2[C@]23C[C@@H](C(=O)OC)N(S(=O)(=O)c4ccc([N+](=O)[O-])cc4)C2=NC(C(=O)OC)=C(C(=O)OC)[C@H]13
active: Potency [11] 1510 nM | Potency [12] 1690 nM
inactive: Potency [10]

Cc1cc(O)c2c(c1)OC1(C)CCC3C(C)(C)CCCC34COC2C14 (stereo unspecified)
inactive: Potency [1] | Potency [13] | Potency [2] | activity, negative = inhibition ([14]; parasite line A) -27.8% | Potency [3] | Potency [4] | Potency [6] | Potency [7] | Potency [15] | Potency [16]

O=C(O)c1ccccc1-c1c2ccc(=O)cc-2oc2cc(O)ccc12
inactive: Potency [1] | Potency [2] | Potency [17] | Potency [6] | Potency [15]

CC#CCN1c2ccccc2[C@]23C[C@@H](C(=O)OC)N(S(=O)(=O)CCCC)C2=NC(C(=O)OC)=C(C(=O)OC)[C@H]13
inactive: Potency [10]

CC#CCN1c2ccccc2[C@]23C[C@@H](C(=O)OC)N(C(=O)C4CCC4)C2=NC(C(=O)OC)=C(C(=O)OC)[C@H]13
inactive: Potency [10]

COC(=O)C1=C(C(=O)OC)[C@@H]2Nc3ccccc3[C@@]23C[C@@H](C(=O)OC)N(C(=O)CC(C)C)C3=N1
inactive: Potency [10]

C=C1CC2C3C=C(C)C4=CC(=O)CCC4(C)C3CCC2(C)[C@@]1(OC(C)=O)C(C)=O (stereo partly specified)
inactive: Potency [1] | Potency [13] | Potency [2] | activity, negative = inhibition ([14]; parasite line B) -26.9% | Potency [3] | Potency [15] | Potency [8] | Potency [16] | Potency [9]

CC#CCN1c2ccccc2[C@]23C[C@@H](C(=O)OC)N(S(=O)(=O)c4ccc(OC)cc4)C2=NC(C(=O)OC)=C(C(=O)OC)[C@H]13
inactive: Potency [10]
active: Potency [11] 2130 nM

CCCCC1=CC2=CC(=O)C(C)(OC(=O)CC)C(=O)C2=CN1c1cccc(C#N)c1 (stereo unspecified)
inactive: Potency [10] | Potency [11] | Potency [12] | Potency [18] | Potency [19]

CC(=O)Nc1ccc(S(=O)(=O)N2CCc3nc(COc4ccccc4)c4c(c3C2)CO[C@@H](C)C4)cc1
inactive: Potency [10] | Potency [11] | Potency [12] | Potency [18] | Potency [19]

COC/C=C/C1=CC2=CC(=O)C(C)(OC(=O)c3cnc4ccccc4n3)C(=O)C2=CN1CCN1CCOCC1 (stereo unspecified)
inactive: Potency [10] | Potency [11] | Potency [12] | Potency [18] | Potency [19]

COC(=O)CCC(=O)OC1(C)C(=O)C2=CN(CCN3CCOCC3)C(c3ccc(OC)cc3)=CC2=C(Br)C1=O (stereo unspecified)
inactive: Potency [10] | Potency [11] | Potency [12] | Potency [18] | Potency [19]

Fc1ccccc1-c1nc(-c2ccccc2)oc1NC1CCCCC1
inactive: Potency [10] | Potency [11] | Potency [12] | Potency [18] | Potency [19]

COC(=O)CCCC1=CC2=CC(=O)C(C)(OC(=O)c3cccs3)C(=O)C2=CN1C(CO)CO (stereo unspecified)
inactive: Potency [10] | Potency [11] | Potency [12] | Potency [18] | Potency [19]

CC1(OC(=O)CCc2ccccc2)C(=O)C=C2C=C(c3ccc(C#N)cc3)N(C3CCCCC3)C=C2C1=O (stereo unspecified)
inactive: Potency [10] | Potency [11] | Potency [12] | Potency [18] | Potency [19]

COC/C=C/C1=CC2=CC(=O)C(C)(OC(=O)c3cnc4ccccc4n3)C(=O)C2=CN1CCc1ccccn1 (stereo unspecified)
inactive: Potency [10] | Potency [11] | Potency [12] | Potency [18] | Potency [19]

COC/C=C/C1=CC2=CC(=O)C(C)(OC(=O)c3cnc4ccccc4n3)C(=O)C2=CN1C(CO)CO (stereo unspecified)
inactive: Potency [10] | Potency [11] | Potency [12] | Potency [18] | Potency [19]

CCCCc1nc2c(c3c1C[C@H](C)OC3)CN(S(=O)(=O)c1ccc(C#N)cc1)CC2
inactive: Potency [10] | Potency [11] | Potency [12] | Potency [18] | Potency [19]

COC(=O)N1C2=C(c3ccccc3[C@@H]1CC(=O)Nc1ccc3cc4ccccc4cc3c1)[C@@H]1C(=O)N(c3ccccc3)C(=O)[C@@H]1[C@H](C)C2
inactive: Potency [10]
active: Potency [11] 1510 nM | Potency [12] 1900 nM | Potency [18] 1690 nM

CCCCC1=CC2=C(c3ccco3)C(=O)C(C)(OC(=O)c3ccc(OC)cc3)C(=O)C2=CN1CC(C)C (stereo unspecified)
inactive: Potency [10] | Potency [11] | Potency [12] | Potency [18] | Potency [19]

C=CC[C@]1(C(=O)OC)C=C[C@H](C)[C@@H](c2ccccc2)N1C(=O)C(F)(F)F
inactive: Potency [10] | Potency [11] | Potency [12] | Potency [18] | Potency [19]

CC#CCN1c2ccccc2[C@]23C[C@@H](C(=O)OC)N(S(=O)(=O)c4ccc(Br)cc4)C2=NC(C(=O)OC)=C(C(=O)OC)[C@H]13
active: Potency [11] 1690 nM | Potency [12] 1900 nM
inactive: Potency [10]

CCN1C(=O)NC(c2ccco2)C(C(=O)OC)=C1C (stereo unspecified)
inactive: Potency [10] | Potency [11] | Potency [12] | Potency [18] | Potency [19]

COC(=O)C1=C(C(=O)OC)[C@@H]2N(C)c3ccccc3[C@@]23C[C@@H](C(=O)OC)N(S(=O)(=O)c2ccc(Br)cc2)C3=N1
active: Potency [11] 2130 nM | Potency [12] 1690 nM
inactive: Potency [10]

CCOC(=O)C=CCCCC=CC(=O)c1ccccc1
inactive: Potency [10] | Potency [11] | Potency [12] | Potency [18] | Potency [19]

COC(=O)CCC(=O)OC1(C)C(=O)C=C2C=C(C3CC3)N(Cc3ccccc3)C=C2C1=O (stereo unspecified)
inactive: Potency [10] | Potency [11] | Potency [12] | Potency [18] | Potency [19]

Cc1ccc(S(=O)(=O)N[C@@H]2COC(=O)[C@@H](C)COC(=O)CC=C[C@H]2C)cc1
inactive: Potency [10] | Potency [11] | Potency [12] | Potency [18] | Potency [19]

COC(=O)C1=C(C(=O)OC)[C@@H]2N(C)c3ccccc3[C@@]23C[C@@H](C(=O)OC)N(S(=O)(=O)c2ccc(C)cc2)C3=N1
inactive: Potency [10] | Potency [11] | Potency [12] | Potency [18] | Potency [19]

COc1ccc(C2=CC3=C(Br)C(=O)C(C)(OC(=O)c4ccco4)C(=O)C3=CO2)cc1 (stereo unspecified)
inactive: Potency [10] | Potency [11] | Potency [12] | Potency [18] | Potency [19]

CC1(OC(=O)c2ccc(Cl)nc2)C(=O)C=C2C=C(C3CC3)OC=C2C1=O (stereo unspecified)
inactive: Potency [10] | Potency [11] | Potency [12] | Potency [18] | Potency [19]
